{"source": "PubChem BioAssay (NCI)", "note": "The panel holds about 79,000 compounds, 15% with a hit somewhere; the sample as a whole holds those more often. Unmarked numbers belong to inactive results. Active and inactive are the calls of the source. Cut-off read from the data, not from the text of the source: active = growth inhibition above about 70%; inactive = the rest.", "data": [{"test": "NCI Yeast Anticancer Drug Screen. Data for the rad50 strain (AID 155);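 note: 0% = growth of vehicle-only cultures of the same strain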", "conditions": "S. cerevisiae rad50 strain growth inhibition; at 50.0 µM; active compounds read high", "procedure,_shortened": "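Relative growth inhibition (compound vs vehicle) was measured in yeast with a defined repair-gene alteration.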", "values": [{"smiles": "CCN(Cc1ccc(C(=O)OC)cc1)c1cccc(NC(C)=O)c1", "growth inhibition": "33.5%"}, {"smiles": "c1ccc(-c2cccc(-c3cccc(-c4ccccc4)c3)c2)cc1", "growth inhibition": "18.1%"}, {"smiles": "Cc1cc(C)c(N=Nc2cc(C)c(N)cc2N)c(S(=O)(=O)O)c1", "growth inhibition": "-21.6%"}, {"smiles": "CNNCCCC(=O)NC(C)C", "growth inhibition": "-5.7%"}, {"smiles": "COc1c2ccoc2nc2c(O)c3c(c(CC=C(C)C)c12)OCO3", "growth inhibition": "-6.65%"}, {"smiles": "N#CC(C#N)=CNc1ccccc1", "growth inhibition": "5.4%"}, {"smiles": "Cc1nccn1C(C)c1ccccc1", "note": "(stereo not given)", "growth inhibition": "-9.8%"}, {"smiles": "CC1=NNC(=O)C1(C)C", "growth inhibition": "-16.4%"}, {"smiles": "CCOC(=O)NC(C)(C)CN(CCO)C(=O)OCC", "growth inhibition": "-5.9%"}, {"smiles": "CCCC1(CCC)CNC(=O)NC1", "growth inhibition": "0.45%"}, {"smiles": "CCCCOC(=O)c1cccc(C(=O)OCCCC)n1", "growth inhibition": "-20.9%"}, {"smiles": "CC(C)NC(=O)OCCN=c1c2ccccc2ccc2ccccc12", "growth inhibition": "53.3%"}, {"smiles": "C(=C\\c1ccc(/C=C/c2ccccc2)nn1)/c1ccccc1", "growth inhibition": "-5.8%"}, {"smiles": "COc1ccc(/C=C/C(=O)c2sc(N)nc2C)cc1", "growth inhibition": "26.5%"}, {"smiles": "CC(=O)NCc1cccc[n+]1[O-]", "growth inhibition": "14.8%"}, {"smiles": "C[C@@H]1CC[C@@H](C)[C@](C)(CCc2ccoc2)C/C=C\\C=C/1C(=O)O", "growth inhibition": "85.2% (active)"}, {"smiles": "Cc1ccccc1C(c1ccccc1)C(CO)CO", "note": "(stereo not given)", "growth inhibition": "-1%"}, {"smiles": "CCN(CC)c1cccc(C(=O)OCCNCC(C)C)c1", "growth inhibition": "-9.7%"}, {"smiles": "CC(=O)NCCSSCCCCS(=O)O", "growth inhibition": "-19.1%"}, {"smiles": "CC(C)C1=CC23CCC4C(C)(C(=O)O)CCCC4(C)C2CC1C1C(=O)N(c2ccccc2)C(=O)C13", "note": "(stereo not given)", "growth inhibition": "-7.45%"}]}]}
